From PubChem BioAssay
Unmarked numbers belong to inactive results. Calls of active or inactive are those of the source.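 How the source made its calls: active means inhibition above the hit cutoff set in the earlier primary screen (cut at about 27% in these data); inactive means the rest.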

Each compound was assayed against Protein phosphatase methylesterase 1 (Homo sapiens) (UniProt Q9Y570) (assay: PME-1 inhibitor activity retest, confirmation, biochemical, fluorescence polarization, FP-Rh probe, triplicate (AID 2171;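 further: 0% = enzyme with DMSO and 100% = wells lacking PME-1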)). Conditions: recombinant PME-1, FP-Rh probe fluorescence polarization; at 5.9 µM; hits give high values.
Chain of Protein phosphatase methylesterase 1 (Homo sapiens) (Q9Y570 whole entry, looked up): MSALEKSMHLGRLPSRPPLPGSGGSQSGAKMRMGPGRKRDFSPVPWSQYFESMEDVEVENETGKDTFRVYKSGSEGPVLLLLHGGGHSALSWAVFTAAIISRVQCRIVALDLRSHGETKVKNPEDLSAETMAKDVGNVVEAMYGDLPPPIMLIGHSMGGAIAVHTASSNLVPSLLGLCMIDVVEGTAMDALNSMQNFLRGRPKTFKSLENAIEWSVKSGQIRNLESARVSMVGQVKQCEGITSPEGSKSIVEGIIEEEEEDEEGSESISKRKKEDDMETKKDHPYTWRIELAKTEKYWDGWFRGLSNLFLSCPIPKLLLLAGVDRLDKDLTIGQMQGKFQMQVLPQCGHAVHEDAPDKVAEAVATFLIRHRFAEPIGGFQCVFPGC
`Cc1cc(N(C)C)ccc1N=Nc1ccc2ncccc2c1` was tested, and the inhibition was 42.3% (active). For `CCOC(=O)CCc1c(C)nc(SCCCn2c(=O)[nH]c3ccccc32)c(C#N)c1C`, the inhibition was 22.6%. For `CCN(c1ccccc1)S(=O)(=O)c1ccc(OC)c(NC(=O)CNCCc2ccccc2)c1`, the inhibition was 19.9%. `CCc1cccc2c(C(=O)COC(=O)c3ccc([N+](=O)[O-])s3)c[nH]c12` gave an inhibition of 24.6%. With `COc1ccc(C(=O)c2oc3ccc(OC)cc3c2N)cc1` the inhibition was 29.6% (active). `Cc1cc(C)c2[nH]c(O)c(N=NC3=NC(=O)CS3)c2c1` was tested, and the inhibition was 32% (active). `Cc1cccc(C)c1NS(=O)(=O)c1ccc(NC(=O)c2ccc(Cl)c([N+](=O)[O-])c2)cc1` showed an inhibition of -96.3%. `COc1ccc(-c2nc(-c3ccccc3)c(-c3cc([N+](=O)[O-])ccc3C)[nH]2)cc1O` was tested, and the inhibition was -4.82%. In the case of `CC(C)Oc1ccc(S(=O)(=O)N2CCCCC2)cc1NC(=O)CN1C(=O)NC(C)(c2ccccc2)C1=O` (stereo not given), the inhibition was 42.6% (active). For `CN(c1ccccc1)S(=O)(=O)c1ccc(NC(=O)c2ccc(-c3ccccc3)cc2)cc1`, the inhibition was 59.7% (active). `O=C1CC(N(O)c2ccccc2)C(=O)N1c1cc(Cl)cc(Cl)c1` (stereo not given) showed an inhibition of 5.35%. In the case of `CCO[C@@H]1OC(C(=O)N2CCN(Cc3ccccc3)CC2)=C[C@H](c2cn(C(C)=O)c3ccccc23)[C@H]1CCCO`, the inhibition was 75.4% (active). `COc1cccc(-c2nc(NC3CCCC3)c3ccccc3n2)c1O` gave an inhibition of 13.3%. In the case of `COc1ccc(N=Nc2nc3ccc(Br)cc3n2C)cc1`, the inhibition was 29.7% (active). With `CN(C)S(=O)(=O)c1ccc(-c2csc(N/N=C/c3ccc(O)cc3)n2)cc1` the inhibition was 25%. `Cc1ccc(NCC(O)C(O)C(O)CO)c(N=Nc2ccccc2)c1C` (stereo not given) was tested, and the inhibition was 50.7% (active). With `COc1ccc(-c2nc(NC(=O)c3[nH]c(C)c(C(C)=O)c3C)sc2C)cc1` the inhibition was 55% (active). `COc1ccc(C(=O)c2sc3nc(-c4ccccc4)ccc3c2N)cc1` showed an inhibition of 11.8%. `N#CC1=C(N)C(C#N)(C#N)C(c2ccncc2)C2CN(C(=O)OCc3ccccc3)CC=C12` (stereo not given) was tested, and the inhibition was 28.3% (active). With `COc1cc2c(C#N)c(N3CCN(c4ccccc4OC)CC3)nc(N)c2c(N)n1` the inhibition was 78% (active). For `Cc1cc2c(N=O)c(NO)ccc2[nH]1`, the inhibition was 33.3% (active). With `O=C(O)c1ccc(N/N=C/c2ccc(-c3ccc(Cl)cc3Cl)o2)cc1` the inhibition was 85.9% (active). Work on `CS(=O)(=O)N1N=C(c2ccccc2)CC1c1ccc2c(c1)OCO2` (stereo not given) yielded an inhibition of -54.8%. `Oc1nc(Nc2cccc(Cl)c2)sc1/C=C1\C=Nc2ccccc21` was tested, and the inhibition was 26.6% (active). For `Cc1cc(C)c(C#N)c(SCc2nc3ccccc3[nH]2)n1`, the inhibition was 11.9%. `CCCC(=Nc1ccc(N)cc1)C1=C(O)C(C(=O)OC)C(C)(C)CC1=O` (stereo not given) gave an inhibition of 4.48%. With `O=C(CCCSc1ccccc1)Nc1nc(-c2ccco2)c(-c2ccco2)s1` the inhibition was 6.79%. Work on `O=C(c1ccccc1F)N1CCN(Cc2nc3sc4c(c3c(=O)[nH]2)CCCC4)CC1` yielded an inhibition of 19.9%. For `Cc1nc(S/C(=C/c2ccc(-c3cc(Cl)ccc3C)o2)C(=O)O)n[nH]1`, the inhibition was 26.7% (active). In the case of `CCCCn1c(/C=N/Nc2nc3ccccc3[nH]2)nc2ccccc21`, the inhibition was 61.3% (active). With `O=c1[nH]nc(CNc2ccc(O)cc2)c2ccccc12` the inhibition was 8.74%. Compound `N[C@H](CSCc1ccccc1)C(=O)Nc1ccc([N+](=O)[O-])cc1` has an inhibition of -1.96%. `Clc1ccc2[nH]c3c(c2c1)CCc1cn[nH]c1-3` showed an inhibition of 21.1%. In the case of `COc1ccccc1NC(=O)c1cc2ccc(O)cc2o/c1=N\O`, the inhibition was 19.6%. For `COc1cc(/C=N/Nc2nc3ccccc3s2)cc([N+](=O)[O-])c1O`, the inhibition was 72.5% (active). `CCc1nnc(NC(=O)CSc2nc(C)c3c(c2C#N)CCCC3)s1` was tested, and the inhibition was 13.9%. `CCCCC(=Nc1ccc(N)cc1)C1=C(O)C(C(=O)OC)C(C)(C)CC1=O` (stereo not given) was tested, and the inhibition was 13.4%. For `Cc1cccnc1Nc1nc(-c2ccc(O)c(O)c2)cs1`, the inhibition was 14.8%. For `CCN(CC)c1nc2c3c(nc4c(c3c1C#N)CC(=O)N4c1ccc(Cl)cc1)NC(C)=N2`, the inhibition was 9.8%. `COc1cc(/C=N/NC(=S)Nc2cccc(S(=O)(=O)N(C)C)c2)ccc1O` was tested, and the inhibition was 14.1%.
